The panel holds about 83,000 compounds, 20% with a hit somewhere; the sample as a whole holds those more often.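 The endpoint reported here, percent growth, reads 100 for growth as untreated, 0 for no net growth and -100 for all cells dead.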 Values without a mark were called inactive. Active and inactive are the calls of the source. How the source made its calls: active means growth percent below 10; inactive means the rest.
System: HL-60(TB) leukemia
Experiment: NCI-60 one-dose screen, 48 h (100 = growth as untreated, 0 = no growth, -100 = all killed)
Conditions: 10 µM unless noted

| Structure (SMILES) | growth |
| --- | --- |
| CNC(=O)c1cc(Oc2cccc3nc(NC(=O)Nc4cc(C(F)(F)F)ccc4Cl)ccc23)ccn1 | 103% |
| C=CC[n+]1c(/C=C2\Sc3ccccc3N2C)sc(-c2ccccc2)c1-c1ccccc1 | -25.5% (active) |
| O=c1c2cccc3c(Nc4ccc(Br)cn4)ccc(c32)c2nc3ccccc3n12 | 128% |
| CCNc1ncnc2n[nH]nc12 | 94.8% |
| CC(C)(C)c1ccc([I+]c2ccc(C(C)(C)C)cc2)cc1 | -38.7% (active) |
| COc1ccc(Cl)cc1NC(N)=S | 101% |
| N#Cc1c(-c2ccccc2)[nH]c2ncc(-c3ccccc3)n2c1=O | 97.1% |
| O/N=C/c1ccncc1 | 110% |
| S=c1[nH]nc2sc3ccccc3n12 | 107% |
| CC(C)(CNC1CCCCC1)OC(=O)c1ccccc1 | 95.3% |
| C=C1C(=O)O[C@H]2[C@H]1CC/C(COC(=O)NCc1cn(C)c3ccccc13)=C\CC[C@@]1(C)O[C@@H]21 | -48.5% (active) |
| COc1ccc2[nH]c(C(=O)N3CCN(C(=O)OCc4ccc5c(Cl)cc(Cl)c(O)c5n4)CC3)cc2c1 | -45% (active) |
| COC1/C=C/OC2(C)Oc3c(C)c(O)c4c(O)c(c(C=NOC(c5ccccc5)c5ccccc5)c(O)c4c3C2=O)NC(=O)/C(C)=C/C=C/C(C)C(O)C(C)C(O)C(C)C(OC(C)=O)C1C (stereo unspecified) | -13.8% (active) |
| CCN1CCN(c2nc(NNC(=O)c3cccc(OC)c3)nc(N3CCN(C(c4ccccc4)c4ccccc4)CC3)n2)CC1 | 28.4% |
| COc1ccc(C2C(C#N)=C(N)Oc3c2sc2c(F)cccc32)cc1 (stereo unspecified) | -29% (active) |
| O=C(CCNNC(=O)c1ccncc1)NCc1ccccc1 | 70.1% |
| O=S(=O)(Nc1cccc(Cl)c1)c1ccc(-c2cnc(C3CC3)o2)cc1 | 2.04% (active) |
| COc1ccc(S(=O)(=O)Nc2cc(Sc3cccc4cccnc34)c(O)c3ccccc23)cc1 | -18.8% (active) |
| CN(C)/N=C/c1ccccc1O | 97.1% |
| C=CCc1cc(C)ccc1NC(C(=O)NCC(=O)OC)c1ccccc1 (stereo unspecified) | 103% |
| C#CCOc1ccc(C2=NN(C)C3N=C(Cl)c4ncn(C)c4N23)cc1OCC#C (stereo unspecified) | 98.6% |
| C/C(=C(/c1ccccc1)c1ccc(OCC(O)CN2CCOCC2)cc1)c1ccccc1 (stereo unspecified) | 60.7% |
| COc1ccc(-c2nc3ccc(-c4nc5ccc(N6CCN(c7ccccc7)CC6)cc5[nH]4)cc3[nH]2)cc1OC | 16.1% |
| O=C1N/C(=C\c2ccccc2)c2ncccc21 | 117% |
| O=C(N/N=C\c1cccc([N+](=O)[O-])c1)N/N=C/c1cccc([N+](=O)[O-])c1 | 107% |
| Clc1cccc(Cl)c1C(Nc1nc2ccccc2s1)Nc1nc2ccccc2s1 | 105% |
